An excerpt weighted towards active compounds, which were near 1.4% of everything screened.
BAP1 inh: inhibitors of BAP1 deubiquitinase, primary screen, biochemical, Ub-AMC fluorescence, kinetic. actives 0.48% (n = 72,000). AID 436, 2006. recombinant BAP1, Ub-AMC hydrolysis fluorescence kinetic; active compounds read low. calls only at 20 µM. Ubiquitin carboxyl-terminal hydrolase BAP1 (Homo sapiens), Q92560;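 active = activity remaining at or below 50% of control, provided the compound also passes the data quality filters; inactive = the rest, including low values that fail the filters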
Target sequence (Q92560 whole entry, looked up): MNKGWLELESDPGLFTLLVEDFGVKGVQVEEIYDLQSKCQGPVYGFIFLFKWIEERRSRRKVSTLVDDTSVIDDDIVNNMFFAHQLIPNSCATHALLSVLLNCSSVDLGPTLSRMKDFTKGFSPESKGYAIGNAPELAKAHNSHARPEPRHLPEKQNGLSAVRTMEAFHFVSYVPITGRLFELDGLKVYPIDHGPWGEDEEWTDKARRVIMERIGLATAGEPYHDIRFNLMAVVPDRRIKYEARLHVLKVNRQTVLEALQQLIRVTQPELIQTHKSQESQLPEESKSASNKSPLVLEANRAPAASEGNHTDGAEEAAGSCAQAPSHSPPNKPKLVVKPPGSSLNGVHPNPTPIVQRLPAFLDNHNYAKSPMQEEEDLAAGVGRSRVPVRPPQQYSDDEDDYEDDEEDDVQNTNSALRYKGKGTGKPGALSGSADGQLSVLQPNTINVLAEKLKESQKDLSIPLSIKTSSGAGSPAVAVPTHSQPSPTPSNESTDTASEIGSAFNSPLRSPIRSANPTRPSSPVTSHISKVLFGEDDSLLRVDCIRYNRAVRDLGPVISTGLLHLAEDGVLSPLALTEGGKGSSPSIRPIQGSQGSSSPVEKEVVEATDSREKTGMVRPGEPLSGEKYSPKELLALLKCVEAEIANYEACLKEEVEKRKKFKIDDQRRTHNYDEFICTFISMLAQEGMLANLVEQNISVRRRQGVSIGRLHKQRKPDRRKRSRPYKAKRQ
MKP-1 inh: MKP-1 phosphatase inhibitors, primary screen, biochemical, in vitro; Dual specificity protein phosphatase 1 (Homo sapiens), P28562; recombinant MKP-1, OMFP hydrolysis fluorescence; inhibition, %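 (compounds tested at a single concentration somewhere between 10 and 100 µM)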; actives 0.15% (n = 65,000); AID 374, 2006;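 active = inhibition above about 50%, limit read from the data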
HePTP inhibitor: inhibitors of human HePTP phosphatase, primary screen, biochemical, absorbance, leukemia target | Tyrosine-protein phosphatase non-receptor type 7 (Homo sapiens), P35236 | recombinant HePTP phosphatase activity, OD absorbance | inhibition, % at 20 µM | actives 0.64% (n = 110,000) | AID 521, 2006; in the data active = inhibition above about 50%
PLAP activator: PLAP enzyme activators, biochemical, luminescence, HTS | purified PLAP enzyme, luminescent substrate read-out; active compounds read high | activation fold at 20 µM | actives 1.2% (n = 96,000); in the data active = activation fold above about 2
Cdc25B block: inhibitors of Cdc25B phosphatase catalytic domain, primary screen, biochemical, OMFP fluorescence; AID 368, 2006; actives 0.1% (n = 65,000); recombinant Cdc25B, OMFP fluorescence Ex485/Em525; M-phase inducer phosphatase 2 (Homo sapiens), P30305; inhibition, %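 (compounds tested at 10 µM final in the well)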; in the data active = inhibition above about 50%
Numbers stand for hits; - = inactive; . = no result shown; + = active, no number.

SMILES | BAP1 inh | MKP-1 inh | HePTP inhibitor | PLAP activator | Cdc25B block
Cc1cc(C)c(S(=O)(=O)N(CC(=O)NCc2cccnc2)C2CCCCC2)c(C)c1 | - | - | - | 2.3 | -
COCCn1c(SCc2nc3sc(C(=O)OC)c(C)c3c(=O)[nH]2)nc2ccccc21 | - | - | - | - | -
O=C1c2cccc([N+](=O)[O-])c2C(=O)N1c1cccc(-c2nc3ccccc3c(=O)o2)c1 | . | . | - | . | .
COc1c(Br)cc(Cl)cc1/C=C1\C(=O)NC(=S)N(c2ccc(C)cc2)C1=O | . | . | 103 | . | .
O=C(CC(=O)Nc1cccc(C(F)(F)F)c1)Nc1cccc(C(F)(F)F)c1 | . | . | 99 | . | .
CN1C(=O)c2ccccc2Sc2ccc(NC(=O)NC3CC3)cc21 | - | - | - | - | -
Cc1ccc(-c2ccccc2)n1-c1ccc(Cl)c(C(=O)O)c1 | . | . | - | . | .
CCN(CC(=O)Nc1ccccc1Br)Cc1nc2ccccc2c(=O)[nH]1 | . | . | . | 2.3 | .
CC(C)CC(=O)Nc1nc(-c2ccc(Cl)c(Cl)c2)cs1 | . | . | - | . | .
Cc1[nH]c2ccccc2c1/C=C/c1nc2ccccc2c(=O)n1-c1ccc([N+](=O)[O-])cc1 | . | . | - | . | .
Cc1nn(Cc2cccc(F)c2)c(C)c1NC(=O)c1ccc(COc2ccccc2Cl)cc1 | . | . | . | 2 | .
CN1C(=O)/C(=C2\SC(=S)N(C(CCC(=O)O)C(=O)O)C2=O)c2ccccc21 (stereo unspecified) | - | - | - | - | -
CCOC(=O)Cn1nnnc1CN(Cc1ccc(OC)cc1)Cc1cc2cc(C)ccc2[nH]c1=O | - | - | - | . | -
CCOC(=O)c1c(-c2ccccc2)csc1NC(=O)COc1ccc(Cl)cc1 | . | . | - | . | .
COc1cccc2sc(Nc3nnc(-c4ccc(F)cc4)o3)nc12 | . | . | . | 2.4 | .
CCCC(=Nc1cccc([N+](=O)[O-])c1)C1=C(O)CC(C)(C)CC1=O | . | . | 61 | . | .
COC(=O)c1ccc(S(=O)(=O)N(Cc2cc3cc4c(cc3[nH]c2=O)OCO4)C2CCCCC2)cc1 | + | - | - | - | -
CCCCc1nc(SCC(=O)Nc2ccc(S(N)(=O)=O)cc2)n[nH]1 | . | - | - | 2 | -
CCOc1cc(C=O)ccc1OCCN1CCOCC1 | . | . | - | . | .
Cc1cccc(OCC(=O)N/N=C/c2cccnc2)c1 | . | . | - | . | .
COc1cccc(C(O)c2nc3ccccc3n2C(C)C)c1 (stereo unspecified) | . | . | - | 2.4 | .
Cc1ccc(C)n1-c1ccc(Cl)cc1C(=O)O | . | . | 102 | . | .
CCc1ccc(NC(=O)C2CC(=O)N(c3ccc(CC)cc3)C2)cc1 (stereo unspecified) | . | . | - | . | .
COc1ccc(Cc2nnc(NC(=O)Cc3cccs3)s2)cc1OC | + | - | . | . | -
CCCC1=NN2C(=N)/C(=C/c3ccc(-c4ccc([N+](=O)[O-])cc4C)o3)C(=O)N=C2S1 | . | . | 82 | . | .
SMILES | BAP1 inh | MKP-1 inh | HePTP inhibitor | PLAP activator | Cdc25B block
CCOC(=O)C1=C(C)N=c2s/c(=C\c3ccc(N(C)C)cc3)c(=O)n2C1c1ccc(OC)cc1 (stereo unspecified) | . | . | - | . | .
COc1ccc(OC)c(NC(=O)CSCc2cnn(-c3ccccc3)c2-n2cccc2)c1 | - | - | - | - | -
CC(C)CCN1CC(O)=C(c2nc3ccccc3[nH]2)C1=N | . | . | . | - | .
C1=C(c2ccccc2)CCN(c2ncnc3nc[nH]c23)C1 | - | - | - | 2 | -
CCn1c(SCc2nc3sc(C(=O)O)c(C)c3c(=O)[nH]2)nc2ccccc21 | . | . | . | 2.3 | .
COc1cc(C(=O)n2nc(C)c(Sc3ccc(C)cc3)c2C)cc(OC)c1OC | . | . | - | . | .
O=C(/C=C/c1ccc(F)cc1)N1CCN(c2cccc(Cl)c2)CC1 | . | . | 104 | . | .
O=C(Nc1ccc(Cl)cc1)Nc1ccc2c(c1)OCCO2 | . | . | 105 | . | .
O=C(Nc1ncn[nH]1)c1ccc(Cl)c(S(=O)(=O)N2CCCCCC2)c1 | . | . | . | 2.1 | .
CCSc1nnc(NC(=O)c2ccc([N+](=O)[O-])cc2)s1 | - | . | . | . | .
N/C(=N\c1nc2c(c(=O)[nH]1)CCCC2)Nc1ccccc1 | - | - | - | - | -
C/C=C/COC(=O)C1=C(C)NC(=O)NC1c1ccc(Cl)cc1Cl (stereo unspecified) | . | . | - | . | .
Cc1ccc(OCC(=O)Nc2cc(Cl)cc(Cl)c2)cc1 | . | . | - | . | .
COc1ccc(CCNc2nc(C)nc3c2oc2ccccc23)cc1OC | . | . | - | 2 | .
Cc1ccc(C(=O)O)cc1-n1c(C)ccc1C | . | . | 104 | . | .
CC(C)(C)C1=CC(=C(C#N)C#N)C(C(C)(C)C)C(=O)C1=O (stereo unspecified) | . | . | - | . | .
O=C(O)CC(C(=O)OCCOc1ccccc1)N1CCOCC1 (stereo unspecified) | - | - | - | - | -
COc1ccccc1/C=N/NC(=O)COc1c(Br)cc(Br)cc1Br | . | . | - | . | .
CCOC(=O)c1ccc(CSc2n[nH]c(C)n2)o1 | - | - | - | 2 | -
CN1C(=O)/C(=C2/SC(=S)N(CCC(=O)O)C2=O)c2cc(Br)ccc21 | . | . | 104 | . | .
CCN(CC)CCCNc1nc2cc(OC)c(OC)cc2c2nc(-c3ccccc3)nn12 | . | . | . | 2 | .
Cc1ccc(C23CC4CC(CC(C(=O)Nc5ccc(F)cc5F)(C4)C2)C3)cc1 | . | . | 72 | . | .
COc1cccc2sc(Nc3nnc(-c4cccs4)o3)nc12 | - | - | - | - | -
O=P(Cc1nnco1)(c1ccccc1)c1ccccc1 | - | - | - | 2.1 | -
Cc1oc(-c2ccccc2F)nc1CN1CCC(C(=O)NCc2ccco2)CC1 | - | - | - | - | -
SMILES | BAP1 inh | MKP-1 inh | HePTP inhibitor | PLAP activator | Cdc25B block
COc1cc(C=O)ccc1OCCN1CCOCC1 | . | . | 103 | . | .
CCN1C(=O)/C(=C\c2ccc(-c3ccc([N+](=O)[O-])cc3Br)o2)SC1=S | . | . | - | . | .
COC(=O)c1ccc(NC2=C(Cl)C(=O)c3ccccc3C2=O)cc1 | . | . | - | . | .
O=C1NC(=S)N(c2ccc(Cl)cc2)C(=O)/C1=C/C=C/c1ccccc1 | . | . | 62 | . | .
COc1ccccc1NC(=S)NNC(=O)c1cc(C)n(C)n1 | . | . | . | 2.8 | .
Cc1ccccc1-n1c(SC/C(O)=C(\C#N)c2nc3ccccc3[nH]2)nnc1-c1ccncc1 | . | - | - | - | -
Cc1oc(-c2ccccc2F)nc1CN1CCC(C(=O)NC2CCCCCCC2)CC1 | - | - | - | 2 | -
CCOC(=O)Cn1c(=O)oc2cc(S(=O)(=O)NCc3cccs3)ccc21 | - | - | - | - | -
c1ccc(-c2nc(-c3ccccn3)no2)cc1 | . | . | - | . | .
CCCCNS(=O)(=O)c1ccc2nc(SCC(=O)c3ccc(C#N)cc3)[nH]c2c1 | - | - | - | 2 | -
Cc1ccc(C(=O)Nc2ccc(C(=O)O)cc2)cc1S(=O)(=O)N1CCCCC1 | . | . | - | . | .
O=c1cc(-c2ccccc2)[nH]c2nc3ccccc3n12 | . | - | - | - | -
CCOC(=O)c1ccc(N2NC(=O)/C(=C/c3ccc(-c4ccc(Cl)c(C(=O)O)c4)o3)C2=O)cc1 | . | . | 51 | . | .
CCOC(=O)c1ccc(NC(=O)CN(c2ccc(F)cc2)S(=O)(=O)c2ccccc2)cc1 | . | . | - | . | .
Cn1c(C(=O)NCCCN2CCN(c3ccccc3F)CC2)cc2c(=O)n(C)c3ccccc3c21 | - | - | - | 2.3 | -
CC(=O)Nc1ccc(NC(=O)CN(c2ccc(C)cc2)S(C)(=O)=O)cc1 | . | . | - | . | .
CCOC(=O)C1CCCN(c2ccc(NC(=O)c3snc4c(=O)[nH]c(C)nc34)cc2)C1 (stereo unspecified) | . | . | . | - | .
